According to the supplement of paper PMC10849652:
Of roughly 7,900 targets only a part is listed; those with a hit were picked by preference. About 0.6% of all pairs of compound and target were hits.

The targets below were run with c1cn2cc(-c3ccc4cn[nH]c4c3)nc(Nc3ccc(N4CCOCC4)cc3)c2n1 [entospletinib] (assay: log2 fold change, soluble protein after heating vs DMSO (PISA); higher = thermal stabilisation; K562 cells, 10 uM, 30 min; active = over 0.2 and 3.5 SD of the protein, either way, in both replicates (recomputed)).
In short: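 K562 cells at 2×10^6 cells/mL were exposed to 10 μM compound for 30 min, then aliquots were heated for 3 min across 48°C-58°C, pooled, and extracted in PBS containing 0.5% NP-40 at 4°C. The supernatant after 21,000xg for 90 min was taken as soluble protein and measured by TMTpro 16plex LC-MS/MS with channel sums equalised. Thermal stability is reported relative to control samples, with values from duplicates. Fold changes are given on a log2 scale.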

Chain of UniProt Q8N1A6 (Q8N1A6 whole entry, looked up): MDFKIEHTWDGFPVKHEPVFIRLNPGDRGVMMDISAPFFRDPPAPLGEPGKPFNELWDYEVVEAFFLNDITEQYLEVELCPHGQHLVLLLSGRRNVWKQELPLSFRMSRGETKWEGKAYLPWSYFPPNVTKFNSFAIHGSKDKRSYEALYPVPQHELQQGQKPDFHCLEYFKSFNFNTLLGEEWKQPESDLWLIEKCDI
Chain of UniProt Q9UNS2 (Q9UNS2 whole entry, looked up): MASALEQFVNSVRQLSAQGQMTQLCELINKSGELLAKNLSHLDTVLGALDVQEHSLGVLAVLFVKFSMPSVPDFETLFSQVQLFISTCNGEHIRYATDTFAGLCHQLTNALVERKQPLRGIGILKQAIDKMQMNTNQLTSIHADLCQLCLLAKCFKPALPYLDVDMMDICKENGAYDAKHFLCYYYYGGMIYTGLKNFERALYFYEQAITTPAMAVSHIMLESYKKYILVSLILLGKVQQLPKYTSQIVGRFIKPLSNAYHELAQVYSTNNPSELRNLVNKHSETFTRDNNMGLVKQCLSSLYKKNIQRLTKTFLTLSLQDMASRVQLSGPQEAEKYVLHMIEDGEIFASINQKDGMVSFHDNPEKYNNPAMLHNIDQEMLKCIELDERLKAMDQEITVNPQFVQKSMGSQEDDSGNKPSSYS
Chain of UniProt P48509 (P48509 whole entry, looked up): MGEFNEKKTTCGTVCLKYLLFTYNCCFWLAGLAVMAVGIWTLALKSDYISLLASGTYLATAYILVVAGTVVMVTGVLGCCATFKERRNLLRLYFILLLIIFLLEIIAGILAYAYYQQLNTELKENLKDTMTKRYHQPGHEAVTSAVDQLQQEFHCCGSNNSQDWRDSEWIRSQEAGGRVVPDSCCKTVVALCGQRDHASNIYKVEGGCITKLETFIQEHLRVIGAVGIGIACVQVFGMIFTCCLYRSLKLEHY
Chain of UniProt P0C0L4 (P0C0L4 whole entry, looked up): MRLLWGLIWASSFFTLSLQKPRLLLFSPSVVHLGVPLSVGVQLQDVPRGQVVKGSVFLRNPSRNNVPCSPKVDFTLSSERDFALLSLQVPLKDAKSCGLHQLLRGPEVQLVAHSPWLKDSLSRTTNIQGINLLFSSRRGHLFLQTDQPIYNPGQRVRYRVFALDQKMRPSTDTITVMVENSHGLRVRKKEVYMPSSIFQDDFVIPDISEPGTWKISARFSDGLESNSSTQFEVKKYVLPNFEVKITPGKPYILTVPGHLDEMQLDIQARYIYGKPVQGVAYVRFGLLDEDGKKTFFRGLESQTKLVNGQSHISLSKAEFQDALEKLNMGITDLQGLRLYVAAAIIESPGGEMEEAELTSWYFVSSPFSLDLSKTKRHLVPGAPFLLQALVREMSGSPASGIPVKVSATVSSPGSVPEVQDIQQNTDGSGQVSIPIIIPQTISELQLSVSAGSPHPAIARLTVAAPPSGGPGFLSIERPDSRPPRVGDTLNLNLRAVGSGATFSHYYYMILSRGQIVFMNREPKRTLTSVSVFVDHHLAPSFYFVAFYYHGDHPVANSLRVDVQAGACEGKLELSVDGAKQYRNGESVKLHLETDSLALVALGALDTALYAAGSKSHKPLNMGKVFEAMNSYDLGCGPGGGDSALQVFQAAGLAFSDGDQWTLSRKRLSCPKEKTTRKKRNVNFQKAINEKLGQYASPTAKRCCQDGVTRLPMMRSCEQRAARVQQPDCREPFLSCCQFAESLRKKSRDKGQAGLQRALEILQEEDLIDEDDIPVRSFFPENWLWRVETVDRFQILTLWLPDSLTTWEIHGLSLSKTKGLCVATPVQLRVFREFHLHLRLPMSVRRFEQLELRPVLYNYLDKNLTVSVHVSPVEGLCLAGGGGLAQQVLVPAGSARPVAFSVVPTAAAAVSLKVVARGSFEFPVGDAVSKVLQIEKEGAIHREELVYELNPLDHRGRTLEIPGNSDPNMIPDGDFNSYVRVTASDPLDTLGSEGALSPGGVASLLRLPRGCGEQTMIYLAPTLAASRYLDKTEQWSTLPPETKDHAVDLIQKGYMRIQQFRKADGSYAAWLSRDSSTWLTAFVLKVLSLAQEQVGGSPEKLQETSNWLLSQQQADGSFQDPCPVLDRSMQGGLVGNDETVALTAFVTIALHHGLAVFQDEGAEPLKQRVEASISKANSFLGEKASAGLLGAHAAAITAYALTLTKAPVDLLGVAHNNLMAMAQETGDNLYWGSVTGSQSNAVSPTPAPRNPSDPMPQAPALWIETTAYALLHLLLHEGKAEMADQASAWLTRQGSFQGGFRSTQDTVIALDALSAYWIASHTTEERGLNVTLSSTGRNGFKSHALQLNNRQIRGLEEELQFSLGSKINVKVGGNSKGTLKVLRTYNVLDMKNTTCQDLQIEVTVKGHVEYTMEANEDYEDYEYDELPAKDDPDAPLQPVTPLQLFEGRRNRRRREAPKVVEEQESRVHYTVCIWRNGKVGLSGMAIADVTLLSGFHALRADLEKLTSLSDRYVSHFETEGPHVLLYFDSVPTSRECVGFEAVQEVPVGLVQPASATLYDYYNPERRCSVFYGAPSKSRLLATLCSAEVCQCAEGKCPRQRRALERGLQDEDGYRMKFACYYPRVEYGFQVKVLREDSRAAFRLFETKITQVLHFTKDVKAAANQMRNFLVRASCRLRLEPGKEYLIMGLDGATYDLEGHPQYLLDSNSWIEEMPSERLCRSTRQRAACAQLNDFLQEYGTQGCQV
Chain of UniProt P55210 (P55210 whole entry, looked up): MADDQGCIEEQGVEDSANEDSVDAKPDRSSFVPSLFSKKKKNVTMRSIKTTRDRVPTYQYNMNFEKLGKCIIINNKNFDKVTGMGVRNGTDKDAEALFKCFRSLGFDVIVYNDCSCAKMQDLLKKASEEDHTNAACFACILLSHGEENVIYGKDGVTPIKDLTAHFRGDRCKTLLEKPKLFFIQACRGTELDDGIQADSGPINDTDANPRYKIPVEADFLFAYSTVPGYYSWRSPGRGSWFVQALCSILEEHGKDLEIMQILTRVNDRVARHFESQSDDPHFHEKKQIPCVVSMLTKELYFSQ
Chain of UniProt Q92828 (Q92828 whole entry, looked up): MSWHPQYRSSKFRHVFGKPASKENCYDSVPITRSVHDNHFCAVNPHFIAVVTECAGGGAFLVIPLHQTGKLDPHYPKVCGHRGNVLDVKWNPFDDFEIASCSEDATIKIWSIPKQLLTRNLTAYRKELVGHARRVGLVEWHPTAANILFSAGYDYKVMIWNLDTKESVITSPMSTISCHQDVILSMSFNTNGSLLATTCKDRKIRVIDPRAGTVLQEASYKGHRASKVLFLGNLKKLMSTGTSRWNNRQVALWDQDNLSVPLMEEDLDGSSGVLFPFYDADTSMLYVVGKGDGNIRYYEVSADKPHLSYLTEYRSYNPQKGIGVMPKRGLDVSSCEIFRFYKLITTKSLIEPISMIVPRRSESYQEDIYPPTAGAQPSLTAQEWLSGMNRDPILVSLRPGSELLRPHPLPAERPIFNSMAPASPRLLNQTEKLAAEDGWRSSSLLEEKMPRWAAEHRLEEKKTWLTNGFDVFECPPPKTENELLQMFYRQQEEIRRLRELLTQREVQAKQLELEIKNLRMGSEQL
Chain of UniProt Q9NYV4 (Q9NYV4 whole entry, looked up): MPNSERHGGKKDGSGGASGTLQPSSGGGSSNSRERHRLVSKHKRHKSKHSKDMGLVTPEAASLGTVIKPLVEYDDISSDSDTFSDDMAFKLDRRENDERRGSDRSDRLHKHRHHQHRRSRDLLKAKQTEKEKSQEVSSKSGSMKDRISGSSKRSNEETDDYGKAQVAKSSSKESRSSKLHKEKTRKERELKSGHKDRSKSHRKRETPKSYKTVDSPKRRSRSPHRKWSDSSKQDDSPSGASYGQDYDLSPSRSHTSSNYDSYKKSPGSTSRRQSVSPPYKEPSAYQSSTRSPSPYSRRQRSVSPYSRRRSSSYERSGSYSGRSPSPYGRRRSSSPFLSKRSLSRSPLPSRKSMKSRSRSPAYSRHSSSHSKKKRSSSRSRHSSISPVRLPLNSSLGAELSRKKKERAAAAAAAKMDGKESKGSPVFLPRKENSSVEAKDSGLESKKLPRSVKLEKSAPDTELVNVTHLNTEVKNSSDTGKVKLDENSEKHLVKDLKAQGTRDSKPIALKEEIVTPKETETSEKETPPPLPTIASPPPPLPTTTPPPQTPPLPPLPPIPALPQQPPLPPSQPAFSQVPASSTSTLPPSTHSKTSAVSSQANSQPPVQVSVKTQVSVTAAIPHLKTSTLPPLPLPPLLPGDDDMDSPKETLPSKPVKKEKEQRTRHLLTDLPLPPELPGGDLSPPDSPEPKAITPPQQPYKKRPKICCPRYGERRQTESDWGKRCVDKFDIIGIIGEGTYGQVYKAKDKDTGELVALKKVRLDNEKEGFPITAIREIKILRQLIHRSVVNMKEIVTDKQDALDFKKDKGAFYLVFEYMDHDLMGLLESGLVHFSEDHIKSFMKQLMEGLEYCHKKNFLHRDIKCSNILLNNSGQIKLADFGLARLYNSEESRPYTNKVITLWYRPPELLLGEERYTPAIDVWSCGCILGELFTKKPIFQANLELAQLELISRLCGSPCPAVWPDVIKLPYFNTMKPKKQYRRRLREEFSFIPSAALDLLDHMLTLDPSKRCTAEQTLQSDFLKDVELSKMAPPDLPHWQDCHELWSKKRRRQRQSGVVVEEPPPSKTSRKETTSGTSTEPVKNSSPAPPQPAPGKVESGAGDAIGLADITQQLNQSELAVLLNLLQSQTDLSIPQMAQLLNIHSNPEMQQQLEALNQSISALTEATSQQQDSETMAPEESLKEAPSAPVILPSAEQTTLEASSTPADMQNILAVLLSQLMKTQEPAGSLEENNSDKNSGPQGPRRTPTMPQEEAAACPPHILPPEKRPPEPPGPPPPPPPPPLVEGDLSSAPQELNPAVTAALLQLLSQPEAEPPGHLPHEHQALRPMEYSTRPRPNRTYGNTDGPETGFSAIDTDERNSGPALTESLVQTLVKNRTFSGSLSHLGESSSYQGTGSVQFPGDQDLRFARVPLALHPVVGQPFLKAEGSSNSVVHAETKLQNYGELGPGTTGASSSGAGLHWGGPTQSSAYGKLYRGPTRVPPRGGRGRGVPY
Chain of UniProt P33552 (P33552 whole entry, looked up): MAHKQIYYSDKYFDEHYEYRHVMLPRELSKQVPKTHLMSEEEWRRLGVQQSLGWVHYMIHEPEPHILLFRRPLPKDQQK

log2 fold change, inactive:
CHD3 isoform 3 (UniProt Q12873) -0.001
CEBPZOS (UniProt A8MTT3) 0.203
CDK12 (UniProt Q9NYV4) 0.058
CALCOCO2 isoform 4 (UniProt Q13137) 0.005
C4orf33 (UniProt Q8N1A6) 0.082
COPS3 (UniProt Q9UNS2) 0.011
CSK (UniProt P41240) 0.013
CFAP47 (UniProt Q6ZTR5) -0.052
CDC123 (UniProt O75794) -0.081
CRK (UniProt P46108) -0.022
CHD4 isoform 2 (UniProt Q14839) 0.007
CHMP4B (UniProt Q9H444) 0.044
CEMIP2 (UniProt Q9UHN6) 0.04
CD151 (UniProt P48509) -0.121
CCND3 (UniProt P30281) -0.154
CHPT1 (UniProt Q8WUD6) 0.047
CLINT1 isoform 3 (UniProt Q14677) 0.111
CCDC167 (UniProt Q9P0B6) 0.034
CETN3 (UniProt O15182) 0.025
C4A (UniProt P0C0L4) 0.149
CRLS1 (UniProt Q9UJA2) -0.036
CKS2 (UniProt P33552) 0.04
CERS2 (UniProt Q96G23) -0.018
COX6B1 (UniProt P14854) 0.078
CSNK1D (UniProt P48730) 0.109
CHCHD1 (UniProt Q96BP2) -0.004
COPS4 (UniProt Q9BT78) 0.003
CLN8 (UniProt Q9UBY8) 0.022
CKB (UniProt P12277) 0.063
CCNB1 (UniProt P14635) -0.015
CORO2A (UniProt Q92828) 0.078
CDK5RAP1 (UniProt Q96SZ6) 0.03
CRKL (UniProt P46109) 0.014
CASP7 isoform 3 (UniProt P55210) 0
CDC42EP1 (UniProt Q00587) -0.089
CDK1 (UniProt P06493) -0.024
CAD (UniProt P27708) -0.089
COMT (UniProt P21964) 0.017
